Out of some 16,000 compounds screened, about 5,100 (32%) were called active. Not shown: some 25% with an inconclusive outcome. The list shows a part of the results. Unmarked numbers belong to inactive results. The call rests on the fitted dose curve; in most records, active means well fitted curve in the direction sought with a large enough effect; inconclusive means small, poorly fitted or top-dose-only effect, or effect the other way; inactive means no such curve, though single readings can be large or run the other way.
Each compound was assayed against Cytochrome P450 3A4 (Homo sapiens) (UniProt P08684) (assay: Cytochrome panel assay with activity outcomes). Settings: recombinant CYP, pro-luciferin dealkylation, luminescence, p450-cyp3a4; series mostly up to 57.1 µM; activity, negative = inhibition: at the top concentration.
Cytochrome P450 3A4 (Homo sapiens), sequence (P08684 whole entry, looked up): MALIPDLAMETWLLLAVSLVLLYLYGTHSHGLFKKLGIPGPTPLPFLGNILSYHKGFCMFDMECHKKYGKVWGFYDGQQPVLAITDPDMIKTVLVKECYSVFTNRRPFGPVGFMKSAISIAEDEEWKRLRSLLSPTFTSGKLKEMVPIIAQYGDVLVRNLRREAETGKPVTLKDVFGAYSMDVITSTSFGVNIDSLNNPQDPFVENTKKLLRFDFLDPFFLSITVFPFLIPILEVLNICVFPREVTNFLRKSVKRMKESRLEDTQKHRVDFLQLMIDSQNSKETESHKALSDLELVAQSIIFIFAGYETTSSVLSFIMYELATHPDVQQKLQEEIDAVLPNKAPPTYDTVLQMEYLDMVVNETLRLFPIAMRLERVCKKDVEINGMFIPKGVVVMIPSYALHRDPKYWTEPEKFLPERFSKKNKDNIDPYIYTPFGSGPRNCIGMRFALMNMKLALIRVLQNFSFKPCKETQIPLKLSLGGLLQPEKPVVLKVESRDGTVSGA
On the % scale 0 is the no-effect control and ±100 the full control effect.

| SMILES | activity, negative = inhibition | AC50 |
| --- | --- | --- |
| Cc1ccc(S(=O)(=O)N[C@H]2COC(=O)C/C=C\[C@@H](C)[C@H](NS(=O)(=O)c3ccc(C)cc3)COC(=O)C/C=C\[C@H]2C)cc1 | – | 3.16 µM (active) |
| O=C1OCCC=C1[C@@H](O)CCc1ccccc1 | -19.7% [at 11.4 µM] | – |
| N=C(N)S[C@H]1c2ccccc2-c2cc([N+](=O)[O-])ccc21 | – | 5.01 µM (active) |
| O=C(CCc1nc2ccccc2c(=O)[nH]1)OCC(=O)N1CCN(S(=O)(=O)c2ccccc2)CC1 | – | 7.94 µM (active) |
| COc1cc(OC)cc(C(=O)NC(=S)Nc2ccc(Cl)c(C(=O)O)c2)c1 | -26.3% | – |
| Cc1cnn(CCC(=O)NNC(=S)Nc2cccc(Cl)c2)c1 | – | 12.6 µM (active) |
| O=C(COc1cccc2ccccc12)NNC(=O)c1cccs1 | – | 25.1 µM (active) |
| CC(C)(C)NC(=O)Cn1nnc(-c2ccccc2NC(=O)c2cnccn2)n1 | – | 3.98 µM (active) |
| Cn1c(=S)c2[nH]c(SCCN3C(=O)c4ccccc4C3=O)nc2n(C)c1=O | -20.9% [at 11.4 µM] | – |
| CCCCCCCOC1(c2ccccc2)OC(=O)c2ccccc21 (configuration not stated) | -21.5% | – |
| Cc1cc(C(=O)N/N=C/c2cccc([N+](=O)[O-])c2)c(C)o1 | -17% | – |
| O=c1ccn(-c2cccc(C(F)(F)F)c2)nc1-c1ccn(-c2ccccc2F)n1 | – | 10 µM (active) |
| Cc1cnc(CNc2ncnc3ccc(-c4ccc5c(c4)OCO5)cc23)cn1 | – | 2.51 µM (active) |
| O=C(CSc1nnc2sc3ccccc3n12)NCc1ccco1 | -18.1% [at 11.4 µM] | – |
| CN(C)C(=O)c1ccc(-c2cc(NCc3cccnc3)ncn2)cc1 | – | 15.8 µM (active) |
| CCOc1ccc(-n2ccnc2SCC(=O)Nc2nnc(CC)s2)cc1 | – | 14.1 µM (active) |
| O=C(NCc1ccccc1)C(c1ccncc1)N(C(=O)c1csnn1)C1CC1 (configuration not stated) | – | 2.82 µM (active) |
| COC(=O)C/C=C\[C@H](C)[C@@H](OC)c1ccccc1Br | -22.3% [at 11.4 µM] | – |
| COc1ccccc1-c1ccc2ncnc(NCCN3CCOCC3)c2c1 | – | 7.94 µM (active) |

| SMILES | activity, negative = inhibition | AC50 |
| --- | --- | --- |
| C/C(Cn1nc([N+](=O)[O-])cc1C)=N\NC(=O)c1ccc(O)cc1O | -3.84% [at 2.29 µM] | – |
| O=C(O)c1ccc(C(=O)O)c(C(=O)O)c1.[NH-][C@@H]1CCCC[C@@H]1[NH-].[Pt] | 18.9% [at 11.4 µM] | – |
| Cc1ccc(-c2nn(C)c(=O)c3ccccc23)cc1CNC(=O)Cn1nc(-c2ccccc2)c2ccccc2c1=O | -27.5% [at 11.4 µM] | – |
| COc1cc2c(cc1OC)C(c1ccc(N)cc1)=NNC(=O)C2 | – | 12.6 µM (active) |
| CN(C)c1ccc(-c2nc(N(C)Cc3ccco3)c3ccccc3n2)cc1 | – | 10 µM (active) |
| COc1ccccc1-c1nc(NCc2cnc(C)cn2)c2ccccc2n1 | – | 15.8 µM (active) |
| COc1ccc(CNC(=O)Nc2cccs2)cc1OC | – | 22.4 µM (active) |
| COCCn1c(=O)c(-c2cccs2)nc2cnc(OC)nc21 | – | 10 µM (active) |
| CC(C)c1ccc(-c2nnn(CCC(=O)O)n2)cc1 | -9.35% | – |
| CCOC(=O)CC(=O)CSc1nc(-c2ccccc2)cc(-c2ccc(Cl)cc2)c1C#N | – | 17.8 µM (active) |
| CCOC(=O)c1cnc2c(cnn2C)c1NCCCN(C)C | – | inactive |
| CCNc1ncc2nc(-c3ccccc3)c(=O)n(Cc3cccs3)c2n1 | – | 15.8 µM (active) |
| COc1ccccc1N1CCN(C(=O)C(NS(=O)(=O)c2cccs2)c2ccccc2)CC1 (configuration not stated) | – | 2 µM (active) |
| CC(C)N=c1scc(-c2ccco2)n1/N=C/c1ccc(O)c(O)c1 | – | 12.6 µM (active) |
| CC[C@H]1CN(C)[C@H]2Cc3c([nH]c4ccccc34)C(=O)C[C@H]1[C@H]2C(=O)OC | -21.4% [at 11.4 µM] | – |
| CCn1nccc1C(=O)Nc1nc2ccccc2n1CCN1CCCCC1 | -23.3% | – |
| CCOC(=O)CSc1cc(CS(=O)c2ccc(Cl)cc2)nc(-c2ccccc2)n1 (configuration not stated) | – | 7.08 µM (active) |
| CC(C)NC[C@@H](O)COc1ccccc1-n1cccc1 | -14.7% | – |
| COC(=O)C(NC(=O)c1ccc(Cl)cc1)(Nc1nc(C)cs1)C(F)(F)F (configuration not stated) | – | 14.1 µM (active) |

| SMILES | activity, negative = inhibition | AC50 |
| --- | --- | --- |
| CCn1c(-c2ccccc2Cl)nn(CC(=O)Nc2cc(Cl)ccc2Cl)c1=S | – | 5.01 µM (active) |
| COc1cccc(/C=N/n2nnc3c(cnn3-c3ccccc3)c2=O)c1 | 22% | – |
| Nc1nc(-c2ccc3ccccc3c2)cc(-c2cc(-c3ccc4ccccc4c3)nc(N)n2)n1 | -3.3% [at 11.4 µM] | – |
| COc1ncc2nc(-c3cn(C)c4ccccc34)c(=O)n(C)c2n1 | – | 5.01 µM (active) |
| CC(=O)N1CC2(CC2)CC1c1ccccc1 (configuration not stated) | -21.7% | – |
| CCOc1ccc2nc3cc(N=Nc4ccc(N)nc4N)ccc3c(N)c2c1 | -19% [at 11.4 µM] | – |
| CC(C)NC(=O)N1CCN(c2ccncc2S(=O)(=O)N2CCOCC2)CC1 | -21.8% [at 2.29 µM] | – |
| CN1CCN(c2ccc([N+](=O)[O-])cc2C(=O)N2CCOCC2)CC1 | – | inactive |
| OC[C@@H]1O[C@@H](N2CCN([C@@H]3O[C@@H](CO)[C@@H](O)[C@H](O)[C@H]3O)CC2)[C@@H](O)[C@H](O)[C@H]1O | 2.3% [at 11.4 µM] | – |
| CC(C)NCCOCCSc1ccc(Cl)cc1 | -10.4% | – |
| O=C(Nc1ccccc1)c1cc(-c2ccccc2Cl)no1 | -22.5% | – |
| COC(=O)C[C@@H]1O[C@H]1[C@H](C)[C@@H](OC)C(C)C | – | 3.98 µM (active) |
| CC1CCN(C(=S)c2ccc(O)cc2)CC1 | 11.7% [at 2.29 µM] | – |
| CCOC(=O)N/N=C1/C[C@@H](O)[C@@H](O)[C@@H]2[C@@H]3C(=O)N([C@@H](C)c4ccccc4)C(=O)[C@H]3CC[C@@H]12 | -20.9% [at 11.4 µM] | – |
| O=C(NC1CCCCC1)C(c1cccs1)N(Cc1cccs1)C(=O)c1ccco1 (configuration not stated) | – | 3.16 µM (active) |
| Cc1ccccc1Cn1nc(C)c(NC(=O)c2sc3ccccc3c2Cl)c1C | – | 11.2 µM (active) |
| Cc1cc(C(C)(C)C)cc(CNC2CCCCC2)c1O | -20.7% [at 11.4 µM] | – |
| COc1ccc(CNc2ncncc2-c2ccc3c(c2)OCO3)c(OC)c1 | – | 0.126 µM (active) |
| CCC(Sc1ncccc1C(=O)O)C(=O)N1CCOCC1 (configuration not stated) | 3.75% | – |
